Laboratory results taken from PubChem BioAssay AID602410 (Johns Hopkins Ion Channel Center, 2012).
About 2,800 (0.82%) of roughly 340,000 compounds were called active.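 How the source made its calls: active means B-score under library mean minus 4 SD, starting fluorescence ratio at most library mean plus 5 SD; inactive means the rest.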 The sample as a whole holds a higher share of actives than the screen did.

Target: Potassium channel subfamily K member 3 (Homo sapiens) (UniProt O14649)
Test: human KCNK3 channel inhibitors, primary screen, CHO cells, FluxOR thallium flux, B-score (AID 602410);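 on B-score: more negative B-score means stronger inhibition of thallium flux through KCNK3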
Conditions: FluxOR fluorescence, at 10 µM; active compounds read low

Chain of Potassium channel subfamily K member 3 (Homo sapiens) (O14649 whole entry, looked up): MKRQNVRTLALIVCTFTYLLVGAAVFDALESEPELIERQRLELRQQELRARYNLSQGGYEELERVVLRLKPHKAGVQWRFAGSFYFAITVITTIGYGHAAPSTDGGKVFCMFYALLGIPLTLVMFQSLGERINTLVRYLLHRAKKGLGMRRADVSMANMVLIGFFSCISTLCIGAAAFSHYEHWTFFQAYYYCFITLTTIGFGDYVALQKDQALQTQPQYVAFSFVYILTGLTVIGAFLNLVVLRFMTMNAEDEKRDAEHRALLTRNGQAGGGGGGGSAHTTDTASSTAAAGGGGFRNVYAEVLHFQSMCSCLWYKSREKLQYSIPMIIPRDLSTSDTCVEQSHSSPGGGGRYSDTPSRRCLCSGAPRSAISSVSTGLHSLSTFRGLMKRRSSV

B-score, inactive:
CC(=O)Nc1ccc(NC(=O)CN2CCCC(C)C2)c(Cl)c1 (stereo unspecified)
O=C(Nc1cccnc1)c1cc([N+](=O)[O-])ccc1Cl
Cc1ccccc1NC(=S)NNC(=O)c1cccc(Br)c1
O=C(NC(=S)N1CCN(Cc2ccccc2)CC1)c1ccccc1
CCc1cccc(NC(=O)C2CCCN(S(=O)(=O)c3ccc4[nH]c(=O)ccc4c3)C2)c1 (stereo unspecified)
CCn1c(CSc2nncn2-c2ccc(OC)cc2)nc2cc(S(=O)(=O)N(C)C)ccc21
Cc1c(C(=O)NC2CCCCC2)oc2ccccc12
O=C(c1cc2ccccc2o1)N1CCN(c2cccc(C(F)(F)F)c2)CC1
CCN1CCN(C(=O)Cn2nc(C)n3c(cc4c(OC)cccc43)c2=O)CC1
COC(=O)CNS(=O)(=O)c1ccc(Cc2ccc(S(=O)(=O)NCC(=O)OC)cc2)cc1
COc1c(N2CCN(C(=S)Nc3ccccc3F)C(C)C2)c(F)cc2c(=O)c(C(=O)O)cn(C3CC3)c12 (stereo unspecified)
COc1ccc(CNc2ncnc3ccccc23)cc1
COc1cc(CNCc2ccc(OC)c3ccccc23)cc(OC)c1OC
C[C@H](O)[C@@H]1C(=O)N2CCc3ccc(N4CCOCC4)cc3[C@@H]2C[C@@H]1N(C)C(=O)C(C)(C)C
CC(c1ccccn1)N(CCN(C)C)C(=S)Nc1ccccc1F (stereo unspecified)
CCC(C)(C)NC(=O)C(c1ccc(O)cc1)N(Cc1ccco1)C(=O)CCC(=O)Nc1ccccn1 (stereo unspecified)
CCc1ccc(C(CNc2nc(C(F)(F)F)nc3ccccc23)N(C)C)cc1 (stereo unspecified)
CCn1nnnc1SCC(=O)c1ccc(C)cc1C
Fc1ccc(Cn2nnnc2C(c2cccs2)N2CCCCCC2)cc1 (stereo unspecified)
C=CCn1cc(Cl)cc(C(=O)Nc2ccccc2)c1=O
COc1ccc(Cl)cc1NC(=O)CN(C)C(=O)c1cc(-c2cccs2)nn1-c1ccccc1
Cc1nc2ccccc2c(=O)n1NC(=O)c1ccc(Cl)c([N+](=O)[O-])c1
COc1ccc(N2CCN(C3CCCCC3NS(=O)(=O)c3ccccc3)CC2)cc1 (stereo unspecified)
CSc1cccc(NC(=O)C2CCCN2S(=O)(=O)c2ccc3c(c2)CCC(=O)N3)c1 (stereo unspecified)
CCOC(=O)c1sc(-c2cccc([N+](=O)[O-])c2)cc1N
CCCn1nnc(NC(=O)COc2ccc(CC)cc2)n1
COc1ccc(OC)c(NC(=O)c2sc3nc(C)cc(C)c3c2N)c1
CCNC(=O)CC1C(=O)N(c2ccc(OC)cc2)C(=S)N1CCc1ccncc1 (stereo unspecified)
Cc1cc(NC(=O)C(C)SCC(=O)Nc2ccccc2N2CCCCC2)no1 (stereo unspecified)
CCOc1ccc(OCC)c(NC(=O)C(NS(=O)(=O)c2ccc3c(c2)oc(=O)n3C)C(C)C)c1 (stereo unspecified)
COc1cc(C(=O)CCc2ccc3c(c2)OCO3)cc(OC)c1OC
COC(=O)C(C)Sc1ccc2nnc(-c3cccc(F)c3)n2n1 (stereo unspecified)
Cc1csc2nc(O)c(C(=O)NCCN3CCOCC3)c(=O)n12
CN1CCN(CCC(=O)N/N=C/C=C2\N(C)c3ccccc3C2(C)C)CC1
CCOc1ccc(OCCSc2nc3ccccc3n2CC(=O)O)cc1
O=C(NC(=S)N1CCCCC1c1cccnc1)c1ccccc1 (stereo unspecified)
CC(=O)Nc1ccc(S(=O)(=O)N(CCc2ccccc2)CC(=O)N/N=C/c2ccc(C(=O)O)cc2)cc1
O=C(COc1ccc2c(C(F)(F)F)cc(=O)oc2c1)Nc1ccc2c(c1)OCCO2
COc1ccc(Cc2nnc(N/N=C/c3ccccc3O)[nH]c2=O)cc1OC
CC1CCN(C(=O)/C(=C\c2ccccc2F)NC(=O)c2ccccc2)CC1
CS(=O)(=O)Nc1ccccc1N=C(c1ccccc1)c1ccccc1
Cn1c(SCC(=O)N2CCCC2)nnc1-c1cccs1
CCOC(=O)N1CCC(N(CCOC)C(=O)Nc2ccc(C)c(C)c2)CC1
CC(NCC(=O)Nc1cc(Cl)cc(Cl)c1)c1ccccc1 (stereo unspecified)
CCc1ccccc1NC(=O)NCCN1CCCCC1
Fc1cc(Br)ccc1NC(=S)Nc1cccnc1
COC(=O)c1cc(C)sc1NC(=O)CC1Nc2ccccc2NC1=O (stereo unspecified)
COc1cc(C(=S)N2CCOCC2)cc(OC)c1OC(=O)c1cc([N+](=O)[O-])cc([N+](=O)[O-])c1
O=C(c1c(F)cccc1Cl)N1CCN(c2ccccn2)CC1
COc1ccc2c(Cl)c(C(=O)NCc3ccco3)sc2c1
COc1ccc2c(c1)c(=O)c(C(=O)c1ccc(Cl)cc1)cn2CC(=O)Nc1ccc(F)cc1
O=C(COC(=O)c1cccs1)NCc1cccs1
COc1cccc(C(O)c2nc3ccccc3n2C)c1 (stereo unspecified)
O=C(COC(=O)Cn1[nH]c(=O)c2ccccc2c1=O)Nc1ncc(Cl)cc1Cl
O=C(c1cc(-c2cccc(O)c2)on1)N1CCc2ccccc2C1
C=CCN1CN(S(=O)(=O)c2ccc(OC)cc2)c2nc3ccccc3nc21

B-score, active:
COc1cccc(NC(=O)CN(C)C(=O)/C=C/c2cn(-c3ccccc3)nc2-c2cccs2)c1 -10.7
CCN1CCN(CCNC(=O)c2ccc(/C=C3/Sc4ccccc4N(Cc4cccc(C)c4)C3=O)cc2)CC1 -11.5
COC(=O)C1=C(C)N(C(C)c2ccccc2)C(=O)/C1=C\c1ccco1 (stereo unspecified) -9.57
CC[n+]1cc(C)ccc1/C=C/c1ccc(N(C)C)cc1 -8.95
FC(F)(F)c1cccc(NC(=S)Nc2cccc(Cl)c2)c1 -10.9
Cc1cc2oc(=O)cc(CN(C)Cc3ccc(OC(F)F)cc3)c2cc1Cl -10.4
CCOC(=O)c1cc2cc(-c3c(C(=O)OCC)oc4cc(O)cc(O)c4c3=O)ccc2o1 -9.55
Cc1cc(OCCCCOc2ccc(C#N)cc2)ccc1[N+](=O)[O-] -9.68
Cc1cccc(-c2nc3ccc(C(=O)NCCN4CCN(C)CC4)cc3nc2-c2cccc(C)c2)c1 -9.46
CC(C)c1ccccc1OCC(O)CN(CC(O)COc1cccc2ccccc12)C(C)C (stereo unspecified) -9.21
CC(Sc1nc2ccccc2c(=O)n1Cc1ccco1)C(=O)c1ccccc1 (stereo unspecified) -8.93
c1ccc(C(c2ccccc2)N2CCN(Cc3nnnn3C3CCCCC3)CC2)cc1 -10.8
Cc1nc2ccccc2cc1OCc1ccc(F)cc1 -11.4
Cc1ccc(NC(=O)c2cc([N+](=O)[O-])ccc2Cl)c(O)c1 -10.1
COc1cccc(/C=N/Nc2cc(C)nc(-c3ccccc3O)n2)c1O -11.6
